According to publication PMC5540273 (PLoS ONE, 2017):

Legend:
Conditions in all cases: concentration: 1 μM, replicates: in singlicate; n = 1
[1] = system: CSNK1G1
[2] = system: CSNK1G2
[3] = system: CSNK1G3
[4] = system: CSNK2A1
[5] = system: CSNK2A2
[6] = system: T1, CTK
T1 construct: gene MATK

[7] = system: DAPK1
[8] = system: DAPK2
[9] = system: DAPK3
[10] = system: T2, DCAMKL1
T2 construct: gene DCLK1
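Note: KINOMEscan kinase panel screen.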

| SMILES | %Inh [1] [%] | %Inh [2] [%] | %Inh [3] [%] | %Inh [4] [%] | %Inh [5] [%] | %Inh [6] [%] | %Inh [7] [%] | %Inh [8] [%] | %Inh [9] [%] | %Inh [10] [%] |
| --- | --- | --- | --- | --- | --- | --- | --- | --- | --- | --- |
| COc1cccc(C2=C(Nc3cccc(O)c3)C(=O)NC2=O)c1 [SB-390771] | 9 | 0 | 15 | 0 | 8 | 0 | 14 | 0 | 16 | 21 |
| Cc1ccc(Nc2ccnc(Nc3ccc(C)c(F)c3)n2)cc1O.Cl [GW582868] | 0 | 0 | 0 | 0 | 9 | 0 | 0 | 0 | 4 | 11 |
| Nc1ncc(-c2cn[nH]c2)c2scc(-c3ccc4c(c3)CCN4C(=O)Cc3ccccc3)c12 [GSK2593067] | 6 | 24 | 27 | 11 | 0 | 12 | 0 | 0 | 22 | 0 |
| COc1ccc(C2=C(Nc3cccc(O)c3)C(=O)NC2=O)cc1 [SB-390766] | 4 | 0 | 19 | 0 | 19 | 1 | 0 | 0 | 52 | 13 |
| CN(c1ccc(F)c(NC(=O)c2cccc(OC(C)(C)C#N)c2Cl)c1)c1ccc2nc(NC(=O)C3CC3)sc2n1 | 0 | 12 | 0 | 35 | 10 | 13 | 4 | 0 | 4 | 0 |
| Cl.Cl.NC(CNC(=O)c1cc(Br)c(-c2ccnc3[nH]ccc23)s1)c1ccccc1 (stereo not drawn) [GSK1322949] | 30 | 59 | 60 | 90 | 84 | 0 | 41 | 31 | 54 | 37 |
| CN(c1ccc(NC(=O)Nc2cccc(Cl)c2)cc1)c1ccnc(N)n1.Cl [GW830707] | 12 | 0 | 0 | 0 | 0 | 13 | 0 | 0 | 0 | 0 |
| Cc1ccccc1CC(=O)N1CCc2cc(-c3cn(C)c4ncnc(N)c34)ccc21 [GSK2603346] | 12 | 5 | 17 | 30 | 15 | 14 | 0 | 0 | 0 | 0 |
| COc1ccc(NC(=O)c2ccoc2)cc1-c1ccc(C(=O)NCC2CC2)cc1 [GW810437] | 0 | 0 | 0 | 0 | 0 | 15 | 0 | 17 | 13 | 0 |
